Test systems include NCI-H23 lung; NCI-H226 lung; NCI-H322M lung; HOP-62 NSCLC; NCI-H460 lung; HOP-92 NSCLC; NCI-H522 lung; A549/ATCC NSCLC; 786-0 renal; COLO 205 colon; DU-145 prostate; K-562 leukemia; MALME-3M melanoma; MDA-MB-231 breast; RXF 393 renal; SF-268 CNS; SF-295 CNS; SF-539 CNS; UACC-257 melanoma; M14 melanoma.
Holding throughout (assay): NCI-60 one-dose screen, 48 h (100 = growth as untreated, 0 = no growth, -100 = all killed)
Holding throughout (settings): 10 µM unless noted

Compounds without any hit were thinned out: in the full panel of roughly 83,000, 20% have a hit.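 In brief: 96-well plates, 48 h treatment, single concentration, percent growth endpoint.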 Values without a mark were called inactive. Calls of active or inactive are those of the source. Rule for the calls: active = growth percent below 10; inactive = the rest.

As to `O=C1c2ccccc2-c2c1c1ccncc1c(=O)n2CCCn1ccnc1`, the growth in the assay with NCI-H23 lung is 51.8%; with NCI-H226 lung, 54.4%; in the assay with NCI-H322M lung it was 83.8%; in the assay on HOP-62 NSCLC, 39.9%; in the assay on NCI-H460 lung it was 21.8%; with HOP-92 NSCLC, 78.5%. Besides, the growth with NCI-H522 lung is 29.6%; in the assay on A549/ATCC NSCLC, 56.3%; in the assay on 786-0 renal, 55.4%; in the assay on COLO 205 colon, 56.4%; in the assay with DU-145 prostate it was 58.6%; in the assay with K-562 leukemia, 20.5%. The growth was 98% with MALME-3M melanoma; 73.8% in the assay with MDA-MB-231 breast; 55.6% in the assay on RXF 393 renal; 38.7% in the assay with SF-268 CNS; 56.2% with SF-295 CNS; 31.6% with SF-539 CNS. The results for the growth in the assay on UACC-257 melanoma and with M14 melanoma were 93.5% and 63.3%, respectively.
Take `N#C/C(Sc1nc2sc3c(c2c(=O)n1Cc1ccccc1)CCCC3)=C1/SC=C(c2ccc(Cl)cc2)N1c1ccccc1`: the growth is 86.6% in the assay with NCI-H23 lung; 106% with NCI-H226 lung; 84.5% in the assay with NCI-H322M lung; 78.8% with HOP-62 NSCLC; 90.6% in the assay with NCI-H460 lung; 68.6% in the assay with HOP-92 NSCLC. In addition, the growth is 89.7% in the assay with NCI-H522 lung; 100% in the assay on A549/ATCC NSCLC; 87.4% in the assay with 786-0 renal; 104% in the assay on COLO 205 colon; 119% with DU-145 prostate; 82.5% in the assay with K-562 leukemia. The growth is 89.8% with MALME-3M melanoma; 86.4% in the assay on MDA-MB-231 breast; 90.9% with RXF 393 renal; 78% with SF-268 CNS; 88.9% in the assay with SF-295 CNS; 72.3% with SF-539 CNS. Besides, the growth with UACC-257 melanoma is 108%; in the assay on M14 melanoma, 90.5%.
As for `COc1ccc(NC(=O)c2ccc(NC3=C(c4ccc(Cl)cc4)C(=O)NC3=O)cc2)cc1`, the growth was 85.3% in the assay with NCI-H23 lung; 84.4% in the assay with NCI-H226 lung; 85.2% in the assay on NCI-H322M lung; 80.8% in the assay on HOP-62 NSCLC; 90.6% with NCI-H460 lung; 102% in the assay with HOP-92 NSCLC. The growth with NCI-H522 lung was 45.2%; with A549/ATCC NSCLC, 71.2%; in the assay with 786-0 renal it was 89.1%; with COLO 205 colon, 86.3%; in the assay with DU-145 prostate, 91.4%; in the assay with K-562 leukemia it was 79%. Besides, the growth in the assay on MALME-3M melanoma is 86.9%; in the assay with MDA-MB-231 breast, 84.8%; in the assay on RXF 393 renal, 84.4%; with SF-268 CNS, 83.8%; with SF-295 CNS it was 86.8%; in the assay with SF-539 CNS, 92.4%. Moreover, the growth in the assay on UACC-257 melanoma is 85.9%; with M14 melanoma, 102%.
Consider `Cn1cc(-c2ccc3c(Nc4cccc(NC(=O)Nc5cccc(F)c5)c4)ncnc3c2)cn1`, for which the growth in the assay on NCI-H23 lung was 47.1%; with NCI-H226 lung, 67.8%; in the assay on NCI-H322M lung it was 40.7%; in the assay on HOP-62 NSCLC, 42.8%; with NCI-H460 lung, 29.1%; in the assay with HOP-92 NSCLC, 53.6%. Moreover, the growth is 26.5% with NCI-H522 lung; 28.7% in the assay with A549/ATCC NSCLC; 18.1% with 786-0 renal; 4.23% (active) in the assay on COLO 205 colon; 41.8% in the assay with DU-145 prostate; 4.38% (active) in the assay on K-562 leukemia. For the same compound, the growth with MALME-3M melanoma was 27.5%; with MDA-MB-231 breast, 41.8%; with RXF 393 renal, -13.9% (active); with SF-268 CNS, 46.7%; with SF-295 CNS, -13.2% (active); with SF-539 CNS, 20.4%. The growth was 63.9% in the assay with UACC-257 melanoma and 41.3% in the assay on M14 melanoma.
Regarding `CSc1nc(CC(C)C)c(C#N)c(=O)n1C`, the growth is 66.8% with NCI-H23 lung; 60.3% in the assay with NCI-H226 lung; 84.7% in the assay with NCI-H322M lung; 79.3% in the assay with HOP-62 NSCLC; 83.3% in the assay on NCI-H460 lung; 8.54% (active) in the assay with HOP-92 NSCLC. Besides, the growth is 39.2% with NCI-H522 lung; 80.7% with A549/ATCC NSCLC; 57.9% in the assay on 786-0 renal; 43.3% in the assay on COLO 205 colon; 70.7% in the assay on DU-145 prostate; 68.8% with K-562 leukemia. The growth was 58.4% in the assay with MALME-3M melanoma; 47.3% with MDA-MB-231 breast; 58.7% in the assay with RXF 393 renal; 65.7% in the assay with SF-268 CNS; 73.9% in the assay on SF-295 CNS; 75.9% in the assay on SF-539 CNS. Also, the growth was 78.6% with UACC-257 melanoma and 70.7% in the assay on M14 melanoma.
For `Cc1ccc(S(=O)(=O)c2nc(-c3ccccc3)oc2S(C)=O)cc1` (stereo not given), the growth is 63.6% with NCI-H23 lung; 62.6% in the assay with NCI-H226 lung; 79.9% in the assay with NCI-H322M lung; 78.5% in the assay on HOP-62 NSCLC; 73.1% in the assay on NCI-H460 lung; -51.8% (active) in the assay on HOP-92 NSCLC. For the same compound, the growth with NCI-H522 lung was -74.5% (active); in the assay on A549/ATCC NSCLC, 69.8%; with 786-0 renal, -64.5% (active); with COLO 205 colon, -79.3% (active); with DU-145 prostate it was 47.3%; in the assay on K-562 leukemia it was -31.1% (active). Moreover, the growth was -76.8% (active) in the assay with MALME-3M melanoma; 4.23% (active) in the assay with MDA-MB-231 breast; -33.4% (active) in the assay with RXF 393 renal; 55.9% in the assay with SF-268 CNS; 84.3% in the assay with SF-295 CNS; -22% (active) in the assay on SF-539 CNS. Further, the values for the growth in the assay with UACC-257 melanoma and in the assay on M14 melanoma were 46.5% and -80.6% (active), respectively.
On to `O=C(NS(=O)(=O)c1ccccc1)n1cc(-c2ccncc2)c(-c2cc(O)cc(Cl)c2)n1`, for which the growth was 104% with NCI-H23 lung; 104% in the assay on NCI-H226 lung; 108% in the assay on NCI-H322M lung; 115% in the assay with HOP-62 NSCLC; 111% in the assay with NCI-H460 lung; 103% with HOP-92 NSCLC. In addition, the growth in the assay with NCI-H522 lung is 76.1%; with A549/ATCC NSCLC, 97.5%; in the assay on 786-0 renal it was 98%; in the assay on COLO 205 colon, 114%; in the assay on DU-145 prostate, 112%; with K-562 leukemia it was 78%. The growth in the assay on MALME-3M melanoma was 15.3%; in the assay with MDA-MB-231 breast it was 90.4%; in the assay with RXF 393 renal, 112%; in the assay with SF-268 CNS, 108%; in the assay with SF-295 CNS it was 110%; in the assay with SF-539 CNS, 86.5%. Also, the values for the growth with UACC-257 melanoma and in the assay with M14 melanoma were 70.8% and 32.1%, respectively.
Regarding `C=CCn1c(SCC(=O)Nc2ccc(C(=O)/C=C/c3ccc(Cl)cc3)cc2)nnc1-c1ccc(Cl)c(Cl)c1`, the growth in the assay with NCI-H23 lung is 85%; with NCI-H226 lung, 85.7%; with NCI-H322M lung it was 83.4%; in the assay on HOP-62 NSCLC, 84.3%; with NCI-H460 lung, 90.2%; in the assay on HOP-92 NSCLC, 70.2%. Moreover, the growth in the assay with NCI-H522 lung is 66.5%; in the assay on A549/ATCC NSCLC, 67.4%; in the assay on 786-0 renal it was 82.9%; with COLO 205 colon, 100%; in the assay with DU-145 prostate it was 92.2%; in the assay on K-562 leukemia, 50.4%. In addition, the growth in the assay on MALME-3M melanoma was 85.2%; in the assay on MDA-MB-231 breast it was 85.2%; in the assay with RXF 393 renal, 75.1%; in the assay on SF-268 CNS, 80.4%; with SF-295 CNS it was 93.9%; in the assay with SF-539 CNS it was 87%. Besides, the growth is 93.9% in the assay on UACC-257 melanoma and 80.1% in the assay on M14 melanoma.

For the origin of these results see PubChem BioAssay (NCI).
